Experimental data reported in the supplement of paper PMC9399229.
Where a name gives a salt, the structure may show the parent alone. ± gives the standard deviation of the averaged measurements. Over roughly 1,900 compounds, “relative cell viability (CellTiter-Glo), compound alone” has its median near 1; the lowest 2% begin near 0.16. Only a selection was taken, and the lowest values are over-represented in it overall.

tested on: Hep3B; experiment: relative cell viability (CellTiter-Glo), compound alone (fraction); higher = more viable cells (less growth inhibition); conditions: cabozantinib 0 µM; 4 days

| Structure (SMILES) | relative cell viability |
| --- | --- |
| FC(F)(F)Oc1ccc2nc(-c3ccc(OCCOCCOc4ccc(-c5nc6ccc(OC(F)(F)F)cc6[nH]5)nc4)cn3)[nH]c2c1 | 0.708 ± 0.0018 |
| O=C(O)CCCc1c[nH]c2ccccc12 [3-Indolebutyric acid (IBA)] | 1.11 ± 0.1 |
| O=C(/C=C/c1ccc(CN(CCO)CCc2c[nH]c3ccccc23)cc1)NO [LAQ824 (Dacinostat)] | 0.124 ± 0.015 |
| OCc1c[nH]c2ccccc12 [Indole-3-carbinol] | 1.007 ± 0.0087 |
| COc1cc(C(=O)N2CCC(N3CCN(C)CC3)CC2)ccc1Nc1ncc2c(n1)N(C)c1ccccc1C(=O)N2C | 1.02 ± 0.019 |
| Cc1cc(F)c(Nc2ncnc3cc(OCc4ccccc4)ccc23)cc1O | 1.17 ± 0.027 |
| COC[C@H](NC(=O)c1cnc(C)s1)C(=O)N[C@@H](COC)C(=O)N[C@@H](Cc1ccccc1)C(=O)[C@@]1(C)CO1 [Oprozomib (ONX 0912)] | 0.123 ± 0.005 |
| CC(C)C[C@H](NC(=O)[C@H](Cc1ccccc1)NC(=O)c1cnccn1)B(O)O [Bortezomib (PS-341)] | 0.329 ± 0.066 |
| COc1ccc(C[C@H](NC(=O)[C@H](C)NC(=O)CN2CCOCC2)C(=O)N[C@@H](Cc2ccccc2)C(=O)[C@@]2(C)CO2)cc1 | 0.1525 ± 0.00028 |
| CC(NC(=O)C(Cc1ccccc1)NC(=O)OCc1ccccc1)C(=O)CF (centres undefined) | 0.951 ± 0.043 |
| COC(=O)[C@H](Cc1ccccc1)NC(=O)[C@@H](N)CC(=O)O [Aspartame] | 1.09 ± 0.15 |
| CC(C)C[C@H](NC(=O)[C@H](CCc1ccccc1)NC(=O)CN1CCOCC1)C(=O)N[C@@H](Cc1ccccc1)C(=O)N[C@@H](CC(C)C)C(=O)[C@@]1(C)CO1 [Carfilzomib (PR-171)] | 0.193 ± 0.016 |
| CC(C)N(C[C@H]1O[C@@H](n2cnc3c(N)ncnc32)[C@H](O)[C@@H]1O)[C@H]1C[C@@H](CCc2nc3cc(C(C)(C)C)ccc3[nH]2)C1 | 1.12 ± 0.029 |
| C[C@H]1O[C@@H](O[C@H]2[C@@H](O)C[C@H](O[C@H]3[C@@H](O)C[C@H](O[C@H]4CC[C@@]5(C)[C@H](CC[C@@H]6[C@@H]5C[C@@H](O)[C@]5(C)[C@@H](C7=CC(=O)OC7)CC[C@]65O)C4)O[C@@H]3C)O[C@@H]2C)C[C@H](O)[C@@H]1O [Digoxin] | 0.0999 ± 0.0026 |
| C[C@H]1Oc2cc(cnc2N)-c2c(nn(C)c2C#N)CN(C)C(=O)c2ccc(F)cc21 | 1.12 ± 0.049 |
| Cn1cc(C2=C(c3cn(CCCSC(=N)N)c4ccccc34)C(=O)NC2=O)c2ccccc21 [Ro 31-8220 Mesylate] | 1.05 ± 0.1 |
| C/C(=N\NC(=O)c1cccc(S(=O)(=O)N2CCOCC2)c1)c1cc(Cl)ccc1O | 1.08 ± 0.014 |
| COc1ccc(S(=O)(=O)N(C(C)=O)c2ccccc2/C=C/c2cc[n+]([O-])cc2)cc1 | 0.855 ± 0.05 |
| NC[C@@](O)(c1ccc(Cl)cc1)c1ccc(-c2cn[nH]c2)cc1 | 0.23 ± 0.029 |
| COc1c(C)cnc(Cn2cnc3c(Cl)nc(N)nc32)c1C | 0.19 ± 0.017 |
| O=C(Cc1cccc(OC(F)(F)F)c1)Nc1ccc(CCCCc2nnc(NC(=O)Cc3ccccn3)s2)nn1 | 1.04 ± 0.35 |
| O=C1NC(=O)C(c2cnc3ccccn23)=C1c1cn2c3c(cc(F)cc13)CN(C(=O)N1CCCCC1)CC2 | 1.28 ± 0.1 |

| Structure (SMILES) | relative cell viability |
| --- | --- |
| COc1ccccc1S(=O)(=O)Nc1ccc2c(c1)CN(C)C(=O)N2 | 0.881 ± 0.091 |
| Cc1ncc(CCCN(C)C)cc1Nc1ncc2c(n1)-c1ccc(C(F)(F)F)cc1NC(=S)C2 | 0.81 ± 0.023 |
| CNc1nc(Nc2cnn([C@H]3CCN(C4COC4)C[C@@H]3F)c2Cl)ncc1C(F)(F)F | 1.14 ± 0.02 |
| Clc1ccc(C2(c3ccc(-c4cn[nH]c4)cc3)CCNCC2)cc1 | 0.972 ± 0.2 |
| CC1=C(C(=O)OC2CCCCC2)C(c2ccc([N+](=O)[O-])cc2)C2=C(CC(C)(C)CC2=O)N1 (centres undefined) | 1.19 ± 0.022 |
| COC(=O)C1=CO[C@@H](O[C@@H]2O[C@H](CO)[C@@H](O)[C@H](O)[C@H]2O)[C@@H]2C(CO)=CC[C@H]12 [Geniposide] | 1.11 ± 0.078 |
| COc1ccc(NS(=O)(=O)c2sc3ccc(Cl)cc3c2C)cc1N1CCNCC1 | 0.974 ± 0.19 |
| CCNC(=O)C#Cc1ccc2c(C(=Nc3ccc(CN(C)C)cc3)c3ccccc3)c(O)[nH]c2c1 | 0.278 ± 0.007 |
| CCOC(=O)CCNc1cc(N2CCc3ccccc3CC2)nc(-c2ccccn2)n1 | 0.742 ± 0.084 |
| Cc1cc(OCc2nnc(SC3CCCC3)n2-c2cccnc2)ccc1-c1ccc(S(C)(=O)=O)cc1 | 1.07 ± 0.024 |
| CCOC(=O)Nc1cc(-c2ccc(C)c(NS(C)(=O)=O)c2)nn2c(C)nnc12 [Bromosporine] | 0.851 ± 0.044 |
| CCc1c(O)cc(O)c(C(=O)c2ccc(OCCN3CCOCC3)c(OC)c2)c1CC(=O)N(CCOC)CCOC | 0.48 ± 0.01 |
| COC(=O)C[C@H](NC(=O)[C@H](C)NC(=O)[C@@H](NC(=O)OCc1ccccc1)C(C)C)C(=O)CF | 1 ± 0.094 |
| NC(=O)c1cccc2[nH]c(-c3ccc(C4CCCN4)cc3F)nc12 (centres undefined) | 0.981 ± 0.079 |
| NC1=N[C@@](c2cccc(-c3cncnc3)c2)(c2ccnc(C(F)F)c2)c2cccc(F)c21 | 1.34 ± 0.037 |
| COc1cccc2c1C(=O)c1c(O)c3c(c(O)c1C2=O)C[C@@](O)(C(=O)CO)C[C@@H]3O[C@H]1C[C@H](N)[C@H](O[C@@H]2CCCCO2)[C@H](C)O1 [Pirarubicin] | 0.157 ± 0.078 |
| COc1cccc2c1C(=O)c1c(O)c3c(c(O)c1C2=O)C[C@@](O)(C(C)=O)C[C@@H]3O[C@H]1C[C@H](N)[C@H](O)[C@H](C)O1 [Daunorubicin HCl] | 0.0682 ± 0.0026 |
| COc1cccc2c1C(=O)c1c(O)c3c(c(O)c1C2=O)C[C@@](O)(C(=O)CO)C[C@@H]3O[C@H]1C[C@H](N)[C@@H](O)[C@H](C)O1 [Epirubicin HCl] | 0.0641 ± 0.0026 |
| COc1cccc2c1C(=O)c1c(O)c3c(c(O)c1C2=O)C[C@@](O)(C(=O)CO)C[C@@H]3O[C@H]1C[C@H](N)[C@H](O)[C@H](C)O1 [Doxorubicin (Adriamycin)] | 0.144 ± 0.0086 |
| O=C(O)c1cc(I)ccc1NC(=O)[C@H](Cc1ccccc1)NCc1ccccc1 | 1.03 ± 0.032 |
| C=CC(=O)N1CCC(Oc2cc3c(Nc4ccc(Cl)c(Cl)c4F)ncnc3cc2OC)CC1 [Poziotinib (HM781-36B)] | 0.933 ± 0.022 |
| CN(C)CCN1C(=O)c2cccc3cc(N)cc(c23)C1=O [Amonafide] | 1.22 ± 0.09 |
